Where “and” joins values, the source holds several entries; their conditions need not be identical. Equal values may be shown once. Compounds without any hit were thinned out: in the full panel of roughly 83,000, 20% have a hit.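 Percent growth is the endpoint: 0 to 100 indicates growth inhibition (40 means 60% inhibition), 0 means no net growth, and negative values indicate cell death.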 Calls of active or inactive are those of the source. How the source made its calls: active means growth percent below 10; inactive means the rest.
What follows are molecules tested on MDA-MB-468 breast (assay: NCI-60 one-dose screen, 48 h (100 = growth as untreated, 0 = no growth, -100 = all killed)). Settings: 10 µM unless noted.

**Q.** How did the growth turn out when `COc1cccc(/C=C/[N+](=O)[O-])c1` was run?
**A.** Its growth is 25.8% (inactive).

**Q.** For `C[C@]12CCc3sc(Nc4ccc(F)cc4F)nc3C1=CC[C@@H]1[C@@H]2CC[C@]2(C)C(=O)CC[C@@H]12`, which growth is on record?
**A.** The growth was 23.3% (inactive).

**Q.** Which growth does the source give for `Cc1ccc(P(=O)(O)O)cc1` here?
**A.** The growth was 88.3% (inactive).

**Q.** How did the growth turn out when `CCCCOC(=O)c1ccccc1C(=O)O.CCCCOC(=O)c1ccccc1C(=O)O.[Cu+2]` was run?
**A.** Its growth is 103% (inactive).

**Q.** `N#Cc1ncc(/N=C/c2ccc(N(CCCl)CCCl)cc2)s1` was tested. Which growth did it give?
**A.** The growth was -2.43% (active).

**Q.** `O=C1c2ccccc2C(=O)N1N1CC1c1ccccc1` (stereo unspecified) was tested. Which growth did it give?
**A.** The growth was 104% (inactive).

**Q.** For `CCCN1C(=O)NC(=O)C(CC)(N2C(=O)c3c(F)c(F)c(F)c(F)c3C2=O)C1=O` (stereo unspecified), which growth is on record?
**A.** Its growth is -50.8% (active).

**Q.** For `O=[P+](O)c1ccccc1`, which growth is on record?
**A.** The growth was 114% (inactive).

**Q.** For `O=Cc1cn(Cc2ccccc2)c2ccccc12`, which growth is on record?
**A.** Its growth is 2.33% (active).

**Q.** Which growth does the source give for `Cc1cc(NC(=O)/C=C/c2ccc([N+](=O)[O-])cc2)ccc1S(=O)(=O)F` here?
**A.** The growth was 114% (inactive).

**Q.** Which growth does the source give for `CCCCCCCCCCCCCCCCCCOc1ccccc1COP(=O)(O)OOCC[N+](C)(C)C` here?
**A.** Its growth is -40.1% (active).

**Q.** `C[C@]12CCc3sc(Nc4ccc(F)cc4)nc3C1=CC[C@@H]1[C@@H]2CC[C@]2(C)C(=O)CC[C@@H]12` was tested. Which growth did it give?
**A.** Its growth is 40.8% (inactive).

**Q.** For `Nc1ccc2c(c1)oc1ccccc12`, which growth is on record?
**A.** The growth was 92.6% (inactive).

**Q.** Which growth does the source give for `CC1(CF)NC(=O)NC1=O` (stereo unspecified) here?
**A.** The growth was 113% (inactive).

**Q.** With `Cc1cc(N(CCCl)CCCl)ccc1C=Nc1ccc(-c2csc(Cc3ccccc3)n2)cc1` as the molecule, how does the growth read?
**A.** The growth was 39.3% (inactive).

**Q.** For `COc1cccc2c1c(C(=O)C(=O)Nc1ccn[nH]1)cn2Cc1ccc(F)cc1`, which growth is on record?
**A.** The growth was 43.3% (inactive).

**Q.** `O=[N+]([O-])c1cc[n+]([O-])c2ccccc12` was tested. Which growth did it give?
**A.** Its growth is -60.4% (active).

**Q.** With `CC[C@H](C)[C@H](NC(=O)Nc1ccccc1)C(=O)N(C)[C@H](C[C@@H](OC(C)=O)c1nc(C(=O)N[C@@H](Cc2ccccc2)C[C@H](C)C(=O)OC)cs1)C(C)C` as the molecule, how does the growth read?
**A.** The growth was -1.4% (active).

**Q.** `CC1[C@H](C)OC(=O)CC(O)CC(O)CC(O)CCC(O)C(O)C[C@]2(O)CC(O)C(C(=O)O)C(CC(OC3O[C@H](C)[C@@H](O)[C@H](N)[C@@H]3O)/C=C/C=C/C=C/C=C/CC/C=C/C=C/[C@H](C)[C@H]1O)O2` (stereo partly specified) was tested. Which growth did it give?
**A.** Its growth is 108% (inactive).

**Q.** With `COC(=O)[C@@H](C)C[C@H](Cc1ccccc1)NC(=O)c1csc([C@@H](C[C@H](C(C)C)N(C)C(=O)[C@@H](NC(=O)[C@H]2CCCN2C)C2CC2)OC(C)=O)n1` as the molecule, how does the growth read?
**A.** Its growth is -9.22% (active).

**Q.** With `CC(=O)O[C@H]1CC[C@@]2(C)C(=CC[C@H]3[C@@H]4C[C@@H](N5CC5)[C@H](C(C)=O)[C@@]4(C)CC[C@@H]32)C1` as the molecule, how does the growth read?
**A.** The growth was 79% (inactive).

**Q.** `O=C1C=CC(=O)C2C1C1(Cl)C(Cl)=C(Cl)C2(Cl)C1(Cl)Cl` (stereo unspecified) was tested. Which growth did it give?
**A.** The growth was 5.2% (active).

**Q.** How did the growth turn out when `C=CCn1cc(C=C2C(=O)N(C)C(=O)N(C)C2=O)c2ccccc21` was run?
**A.** Its growth is -35.5% (active).

**Q.** `COc1cc([C@@H]2c3cc4c(cc3[C@H](OC(C)=O)[C@H]3COC(=O)[C@@H]23)OCO4)cc(OC)c1OC` was tested. Which growth did it give?
**A.** Its growth is -40.2% (active).

**Q.** How did the growth turn out when `CN=C(NN)NN` was run?
**A.** The growth was 112% (inactive).

**Q.** For `NC(=O)NC(=O)CI`, which growth is on record?
**A.** Its growth is 83.7% (inactive).

**Q.** `COc1ccc(C(C#N)C(C)=O)cc1` (stereo unspecified) was tested. Which growth did it give?
**A.** Its growth is 106% (inactive).

**Q.** `C[C@]12CCc3sc(-c4ccc(Cl)cc4)nc3C1=CC[C@@H]1[C@@H]2CC[C@]2(C)C(=O)CC[C@@H]12` was tested. Which growth did it give?
**A.** The growth was 55.5% (inactive).

**Q.** `NC(=O)C(Cl)Cl` was tested. Which growth did it give?
**A.** Its growth is 103% (inactive).

**Q.** For `COc1cc([C@@H]2c3cc4c(c(O)c3C[C@H]3COC(=O)[C@@H]32)OCO4)cc(OC)c1OC`, which growth is on record?
**A.** Its growth is 5.12% (active).

**Q.** With `Oc1ccc(O)c(Cl)c1` as the molecule, how does the growth read?
**A.** The growth was 89.7% (inactive) and 95.1% (inactive).

**Q.** `CC[C@H](C)[C@H](NC(=O)C12CC(NC(C)=O)(C1)C2)C(=O)N(C)[C@H](C[C@@H](OC(C)=O)c1nc(C(=O)N[C@@H](Cc2ccccc2)C[C@H](C)C(=O)OC)cs1)C(C)C` was tested. Which growth did it give?
**A.** Its growth is 5.12% (active).

**Q.** For `COc1ccc(N)cc1N`, which growth is on record?
**A.** Its growth is 101% (inactive).

**Q.** `O=C1C2C(C(=O)[N]1[Hg][c]1cccs1)C1(Cl)C(Cl)=C(Cl)C2(Cl)C1(Cl)Cl` (stereo unspecified) was tested. Which growth did it give?
**A.** Its growth is -83.7% (active).

**Q.** How did the growth turn out when `CC(=O)O[C@@H]1[C@@H]2O[C@H]2[C@@](C)(O)C(=O)[C@@H](C)C/C=C/[C@H]2[C@@H]3O[C@]3(C)[C@@H](C)C3[C@H](Cc4ccccc4)NC(=O)[C@@]312` (stereo partly specified) was run?
**A.** Its growth is 56.8% (inactive).

**Q.** With `ClCCN(CCCl)Cc1ccc(Nc2ccnc3cc(Cl)ccc23)cc1` as the molecule, how does the growth read?
**A.** Its growth is -0.105% (active).
